Data published in the supplement of paper PMC6555819.

Tests used:
Assay in all cases: PBM binding z-score (relative to random genomic background probes); higher = stronger binding; sequences stand for … in GC…GCGATTGACAGCGTAGAATGAAGG
[1] = tested on: RARb homodimer (NR concentration 270 nM)
Method in brief: (§1)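 Binding buffer was PBS pH 7.4 with 2% milk, 0.02% Triton X-100, 1 mM DTT, 0.2 mg/mL BSA and 0.4 mg/ml salmon testes DNA. In it, ligand-free nuclear receptor dimers were incubated 1 h on custom Agilent 4×180K protein-binding microarrays carrying double-stranded probes. Antibodies against each partner (one per run) detected binding, and z-scores were calculated against random background probes after regression normalization of scanned fluorescence.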

[2] = tested on: RARg:RXRa (NR concentration 270 nM, RXRa partner concentration 90 nM)
Method in brief: as §1

[3] = tested on: RARg homodimer (NR concentration 270 nM)
Method in brief: as §1

[4] = tested on: RXRa DBDmut IVT, anti-RXR (DBD mutation: RXRa K156A/R161A, NR concentration 90 nM)
Method in brief: as §1

[5] = tested on: RXRa homodimer (NR concentration 180 nM)
Method in brief: as §1

[6] = tested on: THRa:RXRa (NR concentration 90 nM, RXRa partner concentration 90 nM)
Method in brief: as §1

[7] = tested on: THRa homodimer (NR concentration 90 nM)
Method in brief: as §1

[8] = tested on: VDR homodimer (NR concentration 270 nM)
Method in brief: as §1

| Sequence | PBM binding z-score [1] | PBM binding z-score [2] | PBM binding z-score [3] | PBM binding z-score [4] | PBM binding z-score [5] | PBM binding z-score [6] | PBM binding z-score [7] | PBM binding z-score [8] |
| --- | --- | --- | --- | --- | --- | --- | --- | --- |
| ATCTCTAGGTAACAAGTTCAGCGAAAGAGAGGAC | 2.17 | 2.04 | 1.72 | 0.87 | 1.27 | 1.74 | 0.96 | 3 |
| AATACAGGGTCAGCGTAGGCCAGAGTACGCACAG | 3.36 | 4.93 | 4.67 | 1.69 | 4.84 | 3.98 | 0.9 | 1.65 |
| ATCGAAAGGTCGAGGTGAGTATCGAGAAAGGGAA | 2.53 | 4.33 | 4.51 | 0.532 | 4.17 | 2.65 | 0.543 | 0.173 |
| GCAGACAGGAGAAACGCAGGTAACTCAGGGTGGC | -0.808 | -0.38 | -0.484 | -0.907 | -0.112 | 0.301 | -0.985 | -0.432 |
| TCTCGGAGGACACGAAAGTCAGAGCTTTCCAGAG | 0.384 | 0.378 | 1.08 | 0.647 | -0.0691 | 1.21 | 0.236 | -0.621 |
| CATACAGGGTCAGCTCGGCCAGAGTAGGGACGGC | 3.1 | 4.38 | 4.49 | 1.2 | 3.95 | 3.01 | 0.883 | 0.595 |
| ATCTCTAGGTAACCAAATTCAGTGAATGCCGAAC | 0.339 | 0.22 | 0.428 | 0.324 | 0.301 | 0.659 | 0.778 | 0.572 |
| ACTAGCAGGCCAAGCTTGGGTCACTCAAACAAAG | 2.07 | 2.09 | 1.49 | -0.187 | 0.849 | 2.18 | 0.602 | -0.227 |
| TCTGCTAGGTCAACGATGGTCAACTAATCTGCTA | 3.58 | 4.12 | 5.25 | 1.32 | 2.75 | 3.24 | 1.05 | 0.125 |
| ATATGTAGGTTAAGGGTCATTCACGTTGGTTCGC | 3.78 | 4.72 | 3.42 | 2.33 | 6.15 | 3.36 | 1.12 | 4.09 |
| CCTACTGGGCCCAGGTCATTGATCAGTCAAAGCA | 2.14 | 2.06 | 1.28 | -0.46 | 1.47 | 2.93 | 2.15 | 1.25 |
| ACTCGGCGGACAAAGGTCAGAGCTACGCCAGTGA | 4.19 | 5.15 | 4.72 | 0.437 | 4.46 | 2.39 | 0.00347 | 0.793 |
| CCAGACAGGTGAGAAGGTACCTCAGCCTCGATTA | 0.101 | 0.161 | 0.0168 | 0.0456 | 0.155 | 0.0348 | 0.0556 | -0.352 |
| ATCTCTAGGTAACCAAGATCAGTGAATGCCGAAC | -0.128 | 0.35 | 0.445 | -0.167 | 0.343 | 0.734 | 0.469 | -0.138 |
| GCTTGTAGATCTAGGTTAAGAAAGACTAAGCTAA | -0.325 | -0.324 | -0.326 | -0.252 | -0.074 | 0.276 | -0.767 | -0.721 |
| TCGAGTAGGTTATTCGGGGCATTCAGCCAACATA | 0.766 | 0.44 | 0.448 | 0.744 | 0.31 | 2.61 | 0.314 | 0.9 |
| TGAATGAGGTTATCAGATCAGGGAACGTTGCAAA | 0.317 | 1.62 | 1.06 | 0.731 | 1.99 | 2.02 | 0.233 | 0.273 |
| GCTAGCAGGCCATTTGGGTCACACAATGACGGGC | 1.93 | 1.23 | 1.48 | -0.0753 | 1.2 | 2.03 | 0.818 | 0.18 |
| GCGCCTGGGGCAAAGCAGGTTACCATAAGGTTGG | 0.951 | 0.319 | 0.493 | -0.424 | 0.237 | 2.96 | -0.193 | -0.387 |
| CCTTACGGGTGACGAGGTTATAGCACGACGAGCG | 1.05 | 1.29 | 0.849 | -0.461 | 1.95 | 1.33 | 0.317 | 0.36 |
| CCTATTAGTTGACCATAAGTGCAACCGAAGCTCG | 1.59 | 0.741 | 0.841 | 1.18 | 0.751 | 0.954 | 1.18 | 1.81 |
| TCGAGTAGGCTAGTCGGGGCATTCAGCCAACATA | -0.562 | -0.554 | -0.738 | -0.313 | -0.347 | -0.266 | -0.771 | -0.582 |
| GGAACGAGGGAAAGTTGATAGCAGAGTTTGATGG | -0.315 | -0.266 | 0.0692 | 0.0118 | -0.106 | -0.351 | -0.268 | -0.209 |
| CTCGAAAGGTCGGTTGAGGTGAGTATGCGGATAA | 2.57 | 2.73 | 2.73 | 0.85 | 2.4 | 5.15 | 1.43 | 0.532 |
| CCTAGCAGGCCAATCTGGGTCACTCGAGGCTTGA | 2.3 | 1.11 | 1.12 | -0.0882 | 0.738 | 3.7 | 0.253 | 0.136 |
| TCAGACAAGTGAAGGTAACTCAGGTACGCAGTCG | -0.322 | 0.211 | 0.249 | 1.1 | 0.825 | 1.1 | -0.375 | -0.0282 |
| ACTAGCAGGCCAAGGGTCACTGAAGATTAGTCCG | 3.8 | 4.5 | 3.97 | 0.371 | 4.49 | 2.68 | -0.0402 | 0.94 |
| TCTAGTTGGTCAAAGGTCGCACACTCGAAATGCG | 3.14 | 4.78 | 2.91 | 1.27 | 5.6 | 2.48 | 0.836 | 1.26 |
